# Measured values published in PubChem BioAssay (NCATS).
# The source made the active and inactive calls. Calls come from the whole dose curve; as a rule, active = well fitted curve in the direction sought with a large enough effect; inconclusive = small, poorly fitted or top-dose-only effect, or another doubt; inactive = no such curve, though single readings can be large or run the other way.
# Target: Hexokinase-4 (Homo sapiens) + Glucokinase regulatory protein (Homo sapiens) (UniProt P35557+Q14397)
# Test: qHTS assay for inhibitors of recombinant human GCK-GKRP interaction: HTRF assay (AID 743207);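 note: 0% = DMSO with GCK present and -100% = DMSO wells lacking GCK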
# Conditions: recombinant GCK-GKRP HTRF binding, 60 min, with sorbitol-6-phosphate; series mostly up to 57.5 µM; activity change, negative = inhibition: at the top concentration
# How it was run: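 5 nM GST-GCK + 5 nM FLAG-GKRP + 2 uM S6P, pH 7.1 buffer (25 mM Hepes, 2 mM MgCl2, 25 mM KCl, 1 mM DTT, Tween/BSA); pin-transferred cpd; anti-FLAG XL665/anti-GST K; 60 min RT; HTRF.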
# Chain of Hexokinase-4 (Homo sapiens) + Glucokinase regulatory protein (Homo sapiens) (P35557 whole entry, looked up): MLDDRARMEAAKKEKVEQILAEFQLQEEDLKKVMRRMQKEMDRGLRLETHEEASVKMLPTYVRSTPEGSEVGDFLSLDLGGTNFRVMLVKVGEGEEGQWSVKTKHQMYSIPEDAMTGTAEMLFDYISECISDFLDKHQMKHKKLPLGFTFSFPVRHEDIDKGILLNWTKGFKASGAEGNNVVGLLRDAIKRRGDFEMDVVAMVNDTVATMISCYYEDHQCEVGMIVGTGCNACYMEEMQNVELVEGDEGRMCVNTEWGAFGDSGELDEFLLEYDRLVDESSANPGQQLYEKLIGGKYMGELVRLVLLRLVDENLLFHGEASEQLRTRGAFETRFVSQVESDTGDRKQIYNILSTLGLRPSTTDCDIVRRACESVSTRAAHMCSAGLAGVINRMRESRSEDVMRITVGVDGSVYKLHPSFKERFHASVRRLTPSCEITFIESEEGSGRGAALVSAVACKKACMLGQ
# Chain of Hexokinase-4 (Homo sapiens) + Glucokinase regulatory protein (Homo sapiens) (Q14397 whole entry, looked up): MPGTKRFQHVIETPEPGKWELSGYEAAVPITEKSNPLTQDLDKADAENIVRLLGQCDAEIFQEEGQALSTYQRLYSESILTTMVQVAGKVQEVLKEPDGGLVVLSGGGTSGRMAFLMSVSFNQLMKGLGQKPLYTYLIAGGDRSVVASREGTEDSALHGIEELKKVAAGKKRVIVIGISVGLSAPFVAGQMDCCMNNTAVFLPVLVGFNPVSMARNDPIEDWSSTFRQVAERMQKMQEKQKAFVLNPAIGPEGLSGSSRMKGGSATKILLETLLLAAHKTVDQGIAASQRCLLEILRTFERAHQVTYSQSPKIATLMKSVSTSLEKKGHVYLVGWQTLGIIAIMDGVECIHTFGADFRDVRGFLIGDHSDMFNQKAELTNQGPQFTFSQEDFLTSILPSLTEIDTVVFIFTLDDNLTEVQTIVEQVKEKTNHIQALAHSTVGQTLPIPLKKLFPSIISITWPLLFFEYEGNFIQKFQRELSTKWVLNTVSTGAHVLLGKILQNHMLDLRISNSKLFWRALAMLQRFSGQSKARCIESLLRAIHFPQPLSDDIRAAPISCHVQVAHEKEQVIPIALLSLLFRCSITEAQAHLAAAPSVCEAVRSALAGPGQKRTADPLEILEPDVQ
row,Structure (SMILES),"activity change, negative = inhibition"
1,N#Cc1cc2nc(O)c(O)nc2cc1[N+](=O)[O-],-10.7% (inactive)
2,NOCC(=O)O,5.69% (inactive)
3,c1ccc(C(NCCNC(c2ccccc2)c2ccccc2)c2ccccc2)cc1,-7.57% (inactive)
4,Cc1cc(Cn2cnc3c2C[C@@H](C(=O)O)N(C(=O)C(c2ccccc2)c2ccccc2)C3)ccc1N,2.92% (inactive)
5,N[C@H](C(=O)O)[C@H]1C[C@@H]1C(=O)O,0.822% (inactive)
6,CCN(CC)CCCCCCCCOC(=O)c1cc(OC)c(OC)c(OC)c1,11.2% (inactive)
7,Nc1ncnc2c1nc(Br)n2C1OC2COP(=O)(O)O[C@@H]2C1O (stereo partly drawn),8.96% (inactive)
8,COc1cc(C(O)C(=O)O)ccc1O (stereo not drawn),-7.98% (inactive)
9,CC(C)C[C@H](NC(=O)C1OC1C(=O)O)C(=O)NCCCCN=C(N)N (stereo partly drawn),-1.92% (inactive)
10,COCc1nc2c([nH]1)c(=O)n(C)c(=O)n2CC(C)C,-0.439% (inactive)
11,CC(=O)NCCc1c[nH]c2ccc(O)cc12,12.9% (inactive)
12,N[C@@H](Cc1ccc(F)cc1)C(=O)O,-10.3% (inactive)
13,NC1CCN(O)C1=O (stereo not drawn),4.43% (inactive)
14,NC(C(=O)N[C@@H]1C(=O)N2C(C(=O)O)=C(Cl)CS[C@H]12)c1ccccc1 (stereo partly drawn),-13.5% (inactive)
15,O=C1C2C=CC=CC2=NC(=S)N1CCN1CCC(=C(c2ccc(F)cc2)c2ccc(F)cc2)CC1 (stereo not drawn),1.81% (inactive)
16,OCC1NCC(O)C(O)C1O (stereo not drawn),2.54% (inactive)
17,CSC(N)=NCCC[C@H](N)C(=O)O,14.2% (inactive)
18,CC1C(=O)N(C)C(=O)c2nc[nH]c21 (stereo not drawn),1.46% (inactive)
